Assay results as given in ChEMBL document CHEMBL4888484, “Replenishing the malaria drug discovery pipeline: Screening and hit evaluation of the MMV Hit Generation Library 1 (HGL1) against asexual blood stage Plasmodium falciparum ,using a nano luciferase reporter read-out” (2022).
“And” between values parts separate entries of the source, which are not always exact repeats. Equal entries are not always repeated. Among all 4,800 compounds or so, about 420 (8.8%) showed an effect of 50% or more. For the sample, strong results were picked, then their nearest neighbours and some compounds at random.

Tested on: Plasmodium falciparum
Assay: Confirmatory screen in NF54 nanoGlo assay, in single point, at 2uM, 72h
Assay type: functional, Erythrocyte
Details: timepoint 72 hour

Row | SMILES | % Inhibition [%] | % Inhibition (2 µM)
1 | CC(C)CC[C@@H](CCNC1CCN(C)CC1)c1ccc(Cl)cc1 | 80 | 
2 | Cc1cc(F)ccc1NC(=O)Cn1nc(C2CC2)c2c(C(F)F)cc(=O)[nH]c21 | -4 | 
3 | Cc1cc(NC(=O)Cn2c(=O)n(CC(C)C)c(=O)c3sccc32)no1 | -13 | 
4 | Cc1nc2cc(NC(=O)c3cccs3)ccc2o1 | -8 | 
5 | CCc1nnc(NC(=O)C2CC2c2ccccc2)s1 (configuration not stated) | -3 | 
6 | Cc1nc([C@@H]2CCCN2c2nc(C3CCCC3)ns2)no1 | -6 | 
7 | CC(C)N(CC(=O)Nc1nccs1)Cc1ccccn1 | 68 | 
8 | CNC(=NCCCOc1cccc(OC)c1)NC | -6 | 
9 | COc1ccccc1Nc1c(-c2cccs2)nc2ccccn12 | -2 | 
10 | Cc1cccc(C)c1OCC(=O)Nc1ccc(-c2nc3cc4ccccc4cc3[nH]2)cc1 | 10 | 
11 | CCOC(=O)c1ccc(N2CCN(Cc3ccccc3)CC2)c(NC(=O)COc2ccc(Cl)cc2C)c1 | -4 | 
12 | Cc1ccc(Oc2ccccc2CNC(=O)[C@@H]2CCC(=O)N2)cc1 | -6 | 
13 | Cc1csc(NC(=O)[C@]2(C)Oc3ccccc3NC2=O)n1 | 0 | 
14 | COc1cccc(NC(=O)Cn2c(C)ccc(NS(=O)(=O)c3ccc(C)cc3)c2=O)c1 | 63 | 
15 | Cc1ccc(C(=O)N2CC(n3cnnc3C)C2)cc1F | -19 | 
16 | CN1CCN(C(=O)[C@H](C(=O)c2ccccc2)n2cc(Cl)ccc2=O)CC1 | -9 | 
17 | CCn1cc(-c2nc(-c3ccccc3C)no2)c(=O)c2cc(F)c(N3CCCCC3)cc21 | 47 | 
18 | COc1ccc(C2=Nc3ccc(S(=O)(=O)N4CCOCC4)cc3S(=O)(=O)N2)cc1 | -10 | 
19 | Cc1ccc(NC(=O)Cn2cnc3nc(N(C)Cc4ccccc4)sc3c2=O)c(Br)c1 | -14 | 
20 | O=C(NCc1cccc(C(F)(F)F)c1)c1csc(C(=O)NC2CCCC2)n1 | -14 | 
21 | Cc1nccn1-c1ncc(NC(=O)Nc2ccc3c(c2)OCO3)cn1 | 21 | 
22 | CC[C@H](C)N1CCN(Cc2cccc(Oc3ccccc3)c2)CC1 | -6 | 
23 | O=C(N[C@H](c1ccccc1)C1CC1)c1cccnc1O | -9 | 
24 | COC(=O)c1ccccc1NC(=O)NCCn1nnc2cc(S(=O)(=O)N(C)C)ccc21 | 55 | 
25 | Cc1ccc2nc(C3CC3)cc(C(=O)N3C[C@@H](O)C[C@H]3CO)c2c1 | -4 | 
26 | Cn1c(CCNC(=O)CCc2cccnc2)nc2cc(Cl)ccc21 | -3 | 

Row | SMILES | % Inhibition [%] | % Inhibition (2 µM)
27 | CC(C)n1ccc(CN2CCC[C@H](c3cc(C(F)(F)F)[nH]n3)C2)n1 | -9 | 
28 | COc1ccc(NC(=O)CCC(=O)N2CCc3ccccc3C2)cc1 | 3 | 
29 | CCOc1cc(C(=O)Nc2ccc3nc4c(c(Nc5ccc(OC)c(OC)c5)c3c2)CCCC4)cc(OCC)c1OCC | 96 | 
30 | Brc1cccc(-c2ccc(-c3cc(-c4ccccc4)nnc3-c3ccccc3)o2)c1 | 31 | 
31 | COc1ccc2c(c1)[n+](CC(=O)c1ccc(-c3ccc(Br)cc3)cc1)c(CO)n2C | 46 | 
32 | COc1ccc2[nH]c3c(c2c1)CC(C(=O)O)NC3c1ccc(OC)c(CN2CCN(c3ccccc3F)CC2)c1 (configuration not stated) | 76 | 
33 | CC1CC(N)CCN1C(=O)c1cccc(-c2noc(C3CC3)n2)c1 (configuration not stated) | 2 | 
34 | CC(C)CNC(=O)N1CCCC[C@H]1c1noc(COc2ccc(F)cc2)n1 | -9 | 
35 | CCCc1cc(-c2nc(-c3ccc(-n4nc(C)cc4N)cc3)no2)n(C)n1 | 48 | 
36 | CCc1cc(C(=O)N(CC)c2ccccc2)c2c(C)noc2n1 | -7 | 
37 | CC(C)c1cccc(Nc2nc3ccncc3n(C(C)C)c2=O)c1 | 95 | 
38 | COc1ccnc(CN2CCC[C@H](c3nc(-c4ccccc4)c[nH]3)C2)c1OC | 67 | 
39 | CCN(C(=O)Cn1ncn2nc(-c3cccc4ccccc34)cc2c1=O)c1ccccc1 | 1 | 
40 | Cc1nn(Cc2ccccc2)c2c1C(c1cccc(Cl)c1Cl)c1c(C)nn(Cc3ccccc3)c1O2 | 9 | 
41 | CCCc1nc(N2CCCN(C(=O)C3CCCCC3)CC2)c2c(C)nn(-c3ccccc3)c2n1 | 0 | 
42 | CC(=O)Nc1cccc(C#CCN2CCN(c3ccc(F)cc3)CC2)c1 | -5 | 
43 | CCC[C@@]1(C)C(=O)NCCN1Cc1nnc(-c2ccc(Cl)cc2)n1C | -10 | 
44 | C[C@@H](CCc1ccccc1)NC(=O)c1cnn2c3c(cnc12)CCCC3 | -8 | 
45 | O=c1cc2c(nn1Cc1cccc(Cl)c1)-c1ccccc1CC2 | -6 | 
46 | O=C(C[C@@H]1C(=O)Nc2nc(N3CCOCC3)[nH]c(=O)c21)Nc1ccc(Cl)cc1 | 9 | 
47 | Cc1ccccc1[C@H]1CCN(c2ccc(NC(=O)c3ccc(F)cc3)c(C(=O)O)c2)C1 | -11 | 
48 | COc1cccc(C(=O)N2CCCO[C@H](C(C)C)C2)c1 | -9 | 
49 | CC[C@H]1Cn2c(C(=O)NCc3ccc(C)o3)cc3cccc(c32)O1 | -11 | 
50 | O=C(Nc1ccn(Cc2cccnc2)n1)c1ccc(-c2ccccc2F)o1 | -2 | 
51 | CC(C)(C)NC(=O)CNC(=O)c1cccc(F)c1 | -13 | 
52 | Cc1c(N=C2NC3(CCCCC3)Cc3ccccc32)c(=O)n(C)n1-c1ccccc1 | -1 | 

Row | SMILES | % Inhibition [%] | % Inhibition (2 µM)
53 | CC[C@H]1CN2C=NC(N3CCN(C(=O)Nc4cc(F)cc(F)c4)CC3)=CC2=N1 | 35 | 
54 | Cc1ccc(-n2nc(C)cc2NC(=O)CN2CCCN(c3ccc(C(F)(F)F)cn3)CC2)cc1 | 6 | 
55 | O=C(NCc1ccccc1F)C1CCN(c2cncnc2N2CCCC2)CC1 | 33 | 
56 | COc1cccc(N2C(=O)N[C@H](C)C2=O)c1 | 8 | 
57 | O=C(CCn1ncc2c(Cl)cccc21)NCC1CCCC1 | -9 | 
58 | CCCN1CCC(NCc2ccc(-c3cccc(Cl)c3Cl)o2)CC1 | 65 | 
59 | Oc1ccc(-c2nnc(-c3ccc(O)cc3)nn2)cc1 | 51 | 
60 | CN(C)/C=C/c1cc(C#N)c(C#N)cc1Br | -4 | 
61 | Cc1nn(-c2ncccn2)c2c1[C@@H](c1ccccc1)CC(=O)N2 | -16 | 
62 | CC1CC(NS(=O)(=O)CCCC(F)(F)F)CCN1 (configuration not stated) | -4 | 
63 | O=C(Cc1c[nH]c2ccccc12)N[C@H]1CCS(=O)(=O)C1 | -4 | 
64 | CC[C@H]1C(=O)NCCN1C(=O)c1cc(C)n[nH]1 | 7 | 
65 | CN(C)C(=O)NCCc1ncc(C(F)(F)F)cc1Cl | -5 | 
66 | COc1ccc([C@H]2[C@H](C(=O)NC3CCCCCC3)CCC(=O)N2C)cc1 | -8 | 
67 | CC(C)(C)C(=O)NCCNC(=O)c1ccccn1 | 8 | 
68 | CCOC(=O)c1sc(NC)nc1C(F)(F)F | -19 | 
69 | COC[C@@H](C)CNc1nc(C)cc(C)n1 | -3 | 
70 | COc1cccc(-c2nc(C)c(C(=O)Nc3n[nH]c(CC(C)C)n3)s2)c1 |  | 78% and 70%
71 | O=C(Nc1ccc(N2CCC(N3CCCCC3)CC2)cc1C(=O)O)c1ccccc1Cl | 4 | 
72 | Cc1cc(C(=O)N[C@@H](C)CO)c(C)n1-c1nccs1 | -19 | 
73 | COc1ccc(C(=O)C[n+]2nc(CNc3ccc(Br)cc3)n3c2CCCCC3)cc1 | 84 | 
74 | O=C(NC1CC1)c1nc(C(=O)N2CCN(c3ccccn3)CC2)cs1 | -1 | 
75 | CCC(C)(CC)[C@@](O)(C#CC[N+]1(Cc2ccccc2Cl)CCCCC1)c1ccccc1 | 4 | 
76 | Oc1cccc(CN[C@H]2CCCc3occc32)c1Cl | 71 | 
77 | CC[C@H]1Cn2c(C(=O)NCc3cccs3)cc3c(Cl)ccc(c32)O1 | -4 | 
78 | CC(C)(C)c1nc(CNc2ccc(S(=O)(=O)CCO)cc2)no1 | -9 | 

Row | SMILES | % Inhibition [%] | % Inhibition (2 µM)
79 | O=C(Nn1cnc2ccccc2c1=O)c1cnccn1 | 2 | 
80 | CCC(CC)C(=O)Nc1cc(C2CC2)nn1-c1nc(-c2ccccc2)cc(=O)[nH]1 | 50 | 
81 | O=C(Nc1ccc(Cl)cc1)c1cccc(N2C(=O)C3CCC(c4ccccc4)CC3C2=O)c1 (configuration not stated) | -5 | 
82 | O=C(NCC1CCOCC1)c1ccc2n[nH]c(=O)n2c1 | -1 | 
83 | Cc1nnc(NC(=O)[C@H](C)c2ccc(-c3ccccc3)c(F)c2)s1 | -19 | 
84 | O=C(O)Cc1ccc(OCc2nc(-c3ccsc3)no2)cc1 | -2 | 
85 | C[C@H]1CCCN(S(=O)(=O)NCC(=O)Nc2ccccn2)C1 | -15 | 
86 | NC(=O)c1ccc(C(F)(F)F)n(CC(=O)N(Cc2ccc(F)cc2)C2CCCCC2)c1=O | -6 | 
87 | CCOc1ccc2ccccc2c1C(=O)Nc1cc(C)nn1-c1nc2c(c(=O)[nH]1)CCC2 | 94 | 
88 | Cc1cccc(CN(Cc2cccc(C)n2)C[C@H]2CCCCO2)n1 | 90 | 
89 | COc1ccc(CN2CC[C@@H]3C(=O)NCCCCCCN(Cc4ccncc4)[C@@H]3C2)cc1Cn1ccnc1 | 47 | 
90 | Cc1nnc(O)c(CNC(=O)COC2CCCC(C)C2)c1C (configuration not stated) | -7 | 
91 | Cc1cc(S(=O)(=O)NC(=O)c2ccnc(C3CCCC3)n2)c(C)s1 | -2 | 
92 | Cc1csc(C(C)(C)NC(=O)NCCC2=CCCC2)n1 | -3 | 
93 | Cn1ccc(NC(=O)C(=O)N2CC[C@H](c3ccco3)C2)n1 | -1 | 
94 | Cc1ccccc1C(=O)NCC(=O)NCCc1c[nH]c2ccccc12 | -7 | 
95 | CNC(=O)N1CCN(c2cc(C)nc(C3CC3)n2)CC1 | -18 | 
96 | CCCOc1cc2nc(C(F)(F)F)cc(-c3cccs3)c2cc1OCCC | -4 | 
97 | CC[n+]1ccc(-c2ncc(-c3ccc(C(C)(C)C)cc3)o2)cc1 | 63 | 
98 | CCOc1ccc(-[n+]2cc(-c3ccccc3)n3c2CCC3)cc1 | 80 | 
99 | Cc1cccc(NC(=O)N2CCCCCC2)n1 | 1 | 
100 | O=C(NC1CCN(Cc2ccccc2)CC1)c1cnn2c(-c3ccc4c(c3)OCO4)ccnc12 | 3 | 
101 | O=C(Oc1cccc2cccnc12)c1ccc(-c2ccccc2)cc1 | 2 | 
102 | CCN(CC)CCCNC(=O)[C@H]1CCCN(c2nc3ccccc3n(Cc3ccccc3)c2=O)C1 | 0 | 
